Shown are actives, neighbours in structure and some others; about 1.5% of the full set was active somewhere.
EBV gp42 inh = inhibitors of Epstein-Barr virus glycoprotein 42; Q1HVG2; Fluorescence polarization binding assay, mP read-out; inhibition, % (tested at 21.74 µM); hit rate 0.42% among 220,000; in the data active = inhibition above about 50%
Target sequence (Q1HVG2 whole entry, looked up): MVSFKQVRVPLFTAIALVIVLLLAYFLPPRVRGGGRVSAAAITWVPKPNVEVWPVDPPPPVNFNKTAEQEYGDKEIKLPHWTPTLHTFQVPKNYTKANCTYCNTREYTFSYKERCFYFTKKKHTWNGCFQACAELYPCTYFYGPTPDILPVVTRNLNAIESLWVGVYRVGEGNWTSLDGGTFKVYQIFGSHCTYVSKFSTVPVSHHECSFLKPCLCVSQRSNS
MEX-5 binding = C. elegans MEX-5 TCR-2 RNA binding activity. activity score (negative = inhibition of binding), % at 10 µM. hit rate 0.38% among 300,000. MEX-5/FITC-TCR2 RNA binding, fluorescence polarization; hits give low values;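 active = inhibition past about -25% in most replicates, and total fluorescence under double the plate's negative control median, limit read from the data; inconclusive = replicates evenly split on the limit, or fluorescence at least double controls; inactive = too little inhibition in most replicates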;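 also: 0% = DMSO and -100% = 5 µM competing unlabeled TCR2 RNA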
GLD-1 TGE inh = GLD-1-TGE RNA interaction inhibition (C. elegans); Q17339; purified GLD-1 + fluorescein TGE RNA, fluorescence polarization; hit rate 0.44% among 320,000; inhibition, % at 5.96 µM;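 active = percent inhibition above a per-plate cutoff, the plate mean of test compounds plus 3 SD, cut at about 30% in these data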;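 also: 0% = DMSO wells with GLD-1 and probe and 100% = wells lacking GLD-1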
MCL1 BIM primary = MCL1-BIM-BH3 interaction inhibition (human). Q07820. GST-MCL1 / FITC-Bim-BH3 fluorescence polarization. inhibition, % at 10.9 µM. hit rate 0.68% among 320,000;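 active = inhibition above the mean inhibition of all tested compounds plus 3 SD, set per campaign, cut at about 40% in these data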;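 also: 0% = DMSO wells and 100% = unlabeled Bim-BH3 peptide control; higher means more loss of mP so more displacement of Bim peptide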
Bcl-xL primary = blocks human Bcl-xL binding to Bim BH3 peptide; Q07817; inhibition, % at 10.9 µM; GST-Bcl-xL / FITC-Bim BH3 peptide fluorescence polarization; hit rate 0.7% among 320,000;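 active = inhibition above the mean of all tested compounds plus 3 SD, cutoff set per campaign, cut at about 30% in these data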;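 also: 0% = DMSO wells and 100% = unlabeled Bim-BH3 peptide competitor; inhibitors lower millipolarization by displacing the labeled peptide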
E coli Lon inh = E. coli protease La inhibition | inhibition, % at 7.94 µM | hit rate 0.42% among 360,000 | P0A9M0 | purified E. coli Lon protease, fluorescence polarization; in the data active = inhibition above about 13%, passing the limit was not always enough;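 also: 0% = enzyme with probe and DMSO and 100% = no enzyme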
* hit, by the source's call; i = inactive; u = inconclusive; x = not tested or not shown.

SMILES	EBV gp42 inh	MEX-5 binding	GLD-1 TGE inh	MCL1 BIM primary	Bcl-xL primary	E coli Lon inh
COc1ccc(C2COc3cc(O)ccc3C2)c(OC)c1O (stereo not drawn)	x	2	6	10	4	-5
Cc1cc2c(c(=O)n1Cc1ccco1)C(c1cccnc1)C(C#N)=C(N)O2 (stereo not drawn)	-9	-6	23	45*	47*	-6
Cc1cccc(N(C)S(=O)(=O)c2nnc(NC(=O)c3ccco3)s2)c1	x	-33*	1	1	1	-8
Cc1ccccc1NC(=O)C1Cc2ccccc2C(=O)O1 (stereo not drawn)	-24	1	-7	-3	0	4
CCNC(=O)N1c2ccc(OCC)cc2C(C)=CC1(C)C	-13	2	68*	45*	48*	14
CC(=O)N1CCN(c2nc(-c3ccco3)c3c(c2C#N)CC(C)(C)SC3)CC1	6	-3	5	8	12	-3
NC(=S)N=Nc1ccc(NN=C(N)N)cc1	x	-53*	-1	16	13	-3
COc1cccc(N2C(=O)CC(N3CCc4ccccc43)C2=O)c1 (stereo not drawn)	0	-2	4	4	0	-6
C=CCn1ccc(=NC=C(C#N)C#N)c2ccccc21	-36	-75*	-10	-11	-4	-23
Nc1ccc2nc(CCc3ccccc3)[nH]c2c1	-3	4	3	7	7	0
CC(C)N1CCc2c(sc(NC(=O)c3ccc4ccccc4c3)c2C(N)=O)C1	x	-37*	-98	-113	-62	-310
Nc1ccc2nc(Cc3ccccc3)[nH]c2c1	2	-8	76*	-3	0	-2
O/C(=C\c1nc2ccccc2[nH]1)c1cccs1	x	0	-1	14	9	12
COc1cccc(N2CC(C)Cn3c2nc2c3c(=O)[nH]c(=O)n2C)c1 (stereo not drawn)	x	-1	x	x	x	1
COc1ccccc1OC(=O)Nc1ccc(Cl)cc1	x	0	11	47*	48*	-4
OCCCc1nc2n(n1)C(c1ccccc1)C=C(c1ccccc1)N2 (stereo not drawn)	24	-7	19	28	24	1
C=CC1=C2C=C(C3CC3)N(C3CC3)C=C2C(=O)C(C)(OC(=O)c2ccco2)C1=O (stereo not drawn)	x	-7	16	28	31*	11
COc1ccccc1CNC(=O)C1(C)CCN1Cc1ccc(OC(F)(F)F)cc1 (stereo not drawn)	x	x	x	x	x	-3
CC(=O)c1ccc(C(=O)Nc2sc3c(c2C(N)=O)CCN(Cc2ccccc2)C3)cc1	x	-37*	-152	-75	-43	i
COC(CNC(=O)c1ccc2c(c1)ncn2C1CCCCCC1)OC	x	2	7	-9	-5	-9
COc1ccc(NS(=O)(=O)c2cc(OC)ccc2OC)cc1	x	-1	-2	4	37*	-6
COc1ccc(C(c2nnnn2Cc2ccccc2)N2CCN(C/C=C/c3ccccc3)CC2)cc1 (stereo not drawn)	x	x	x	x	x	-7
CCOc1ccc(NC(=O)c2cccc(S(=O)(=O)NCc3cccnc3)c2)cc1	x	x	x	x	x	7
CCOC(=O)N1CCN(C(=O)c2ccccc2Oc2ccccc2)CC1	130*	2	1	-1	4	-2
CC(C)CN1C(=O)C(=O)N(CC(=O)c2ccc[nH]2)C1=O	x	2	5	0	5	-2
SMILES	EBV gp42 inh	MEX-5 binding	GLD-1 TGE inh	MCL1 BIM primary	Bcl-xL primary	E coli Lon inh
O=Cc1ccc2oc3nc4n(c(=O)c3c(=O)c2c1)CCCS4	85*	-1	-1	22	8	-3
CN(C)c1ccc(N=Cc2nc(-c3ccccc3)oc2OC(=O)c2cccc(Br)c2)cc1	-2	-43*	-20	-67	-32	-86
CCN(CC)C(=O)c1sc2nc(-c3cccs3)cc(-c3ccc(Cl)cc3)c2c1N	86*	1	-16	-19	-1	11
CC(C)Oc1ccc(C(=O)Nc2c3c(nn2C(C)(C)C)CS(=O)(=O)C3)cc1	x	0	-7	6	3	-1
Cc1cccn2c(=O)c3cc(S(=O)(=O)c4ccccc4)c(=N)n(Cc4cccnc4)c3nc12	x	-31*	-1	-2	1	13
O=C(COC(=O)c1ccc(Br)o1)NC1CCCc2ccccc21 (stereo not drawn)	x	x	5	0	1	-3

High-throughput results: PubChem BioAssay, several laboratories
